Laboratory results as given in PubChem BioAssay (NCATS).
Inconclusive results are not listed. Calls of active or inactive are those of the source. Calls come from the whole dose curve.

experiment: Primary qHTS to identify inhibitors of SARS-CoV-2 cell entry (AID 1645846); settings: SARS-CoV-2 pseudovirus cell entry assay, luminescence; activity change, negative = inhibition: at 57.1 µM (top of the series) unless noted; note: nearly all actives have a fitted effect of over 45% in size
How it was run: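 HEK293 cells stably expressing human ACE2, pre-treated 1 h with compound, then infected with MLV particles pseudotyped with Wuhan-Hu-1 spike (C-terminal 19-aa truncation). Luciferase luminescence after 48 h at 37 °C, normalised to spike PP and bald PP.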
Potency is the fitted concentration of half-maximal effect.

Row | SMILES | Potency | activity change, negative = inhibition [%]
1 | O=C1NC(=O)/C(=C\c2ccc(-c3ccc(F)cc3)o2)S1 | inactive | 
2 | Nc1nc(OC(c2ccc(-c3cccc(F)c3)cc2)C(F)(F)F)cc(-c2ccc(C[C@H](N)C(=O)O)cc2)n1 (some centres undefined) | inactive | 
3 | COCCNCc1ccc(-c2cc3nccc(Oc4ccc(NC(=O)C5(C(=O)Nc6ccc(F)cc6)CC5)cc4F)c3s2)nc1 |  | -25.9
4 | COCCN1CCN(Cc2ccc(-c3n[nH]c4c3C(=O)c3c(NC(=O)NN5CCOCC5)cccc3-4)cc2)CC1 |  | -93.4
5 | c1ccc2c(-c3cnn4cc(-c5ccc(OCCN6CCOCC6)cc5)cnc34)ccnc2c1 | inactive | 
6 | Cc1nc2ccc(-n3ncc(C(=O)c4cc5ccccc5[nH]4)c3N)cc2[nH]1 | 11.2 µM (active) | 
7 | CC(C)C[C@H](NC(=O)[C@H](Cc1ccccc1)NC(=O)OCc1ccccc1)C(=O)C=O | 14.1 µM (active) | 
8 | Cn1c(NC[C@@H](N)Cc2ccccc2)nc(-c2ccncc2)c(-c2ccc3ccccc3c2)c1=O | 28.2 µM (active) | 
9 | Nc1nc(Nc2ccc3c(c2)CC[C@@H](N2CCCC2)CC3)nn1-c1cc2c(nn1)-c1ccccc1CCC2 | 12.6 µM (active) | 
